# According to PubChem BioAssay (NCI):
# This is part of a sample that, as a whole, favours compounds with a hit. Of some 83,000 tested, about 20% had one in any assay.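 Percent growth is the endpoint: 0 to 100 indicates growth inhibition (40 means 60% inhibition), 0 means no net growth, and negative values indicate cell death.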 The source made the active and inactive calls. The calls were made as follows: active = growth percent below 10; inactive = the rest.
# Tested on: HL-60(TB) leukemia
# Assay: NCI-60 one-dose screen, 48 h (100 = growth as untreated, 0 = no growth, -100 = all killed)
# Conditions: 10 µM unless noted
row,SMILES,growth
1,CCOC(=O)C(Cc1ccccc1)n1c(O)c(/C=N/c2ncc(Cc3ccc(Cl)cc3Cl)s2)sc1=S (stereo not drawn),-35.2% (active)
2,COc1ccc(-c2nn(-c3cccc(Cl)c3)cc2-c2cc(-c3cccs3)[nH]c(=S)n2)cc1,46.4% (inactive)
3,c1csc(-c2cc(-c3cc(-c4cccs4)[nH]n3)n[nH]2)c1,87.1% (inactive)
4,COc1ccc(C2C=C(c3ccc(Cl)c(Cl)c3)N=C3SC(C)=CN32)cc1 (stereo not drawn),83.3% (inactive)
5,CC(=O)NC1(C(=O)O)CCCC1,101% (inactive)
6,O=C(N/N=C/c1cccc([N+](=O)[O-])c1)c1ccc(Br)o1,103% (inactive)
7,C=C1CC2(OC1=O)C(=O)N(CCCCCCCN1C(=O)C3(CC(=C)C(=O)O3)c3ccccc31)c1ccccc12 (stereo not drawn),11.7% (inactive)
8,COc1cccc(/C(C#N)=C/c2nc3c(N4CCOCC4)nc(Cl)nc3n2C)c1,-32% (active)
